Laboratory results from PubChem BioAssay (EPA / NIEHS).
Inconclusive results are not listed. Activity calls are given as the source filed them. The calls were made as follows: active = hit-call score of the fitted dose curve at least 0.9, where 1 is the maximum; inconclusive = response in the unintended direction; inactive = score below 0.9.

target: human Muscarinic, M4 Receptor, CHRM4 (gene 1132) (UniProt P08173); test: NVS_GPCR_hM4: NovaScreen (NVS) G Protein-Coupled Receptor Assay for human Muscarinic, M4 Receptor (AID 2283274)
Method: NVS_GPCR_hM4 is a biochemical, single-readout assay that uses extracted gene-proteins from CHO in a cell-free assay. Measurements were taken 1 hour after chemical dosing in a 96-well plate.NVS_GPCR_hM4 is one of one assay component(s) measured or calculated from the NVS_GPCR_hM4 assay. It is designed to make measurements of radioligand binding, a form of binding reporter, as detected with scintillation counting signals by Filter-based radiodetection technology.Data from the assay component NVS_GPCR_hM4 was analyzed into 1 assay endpoint. This assay endpoint, NVS_GPCR_hM4, was analyzed in the positive analysis fitting direction relative to DMSO as the negative control and baseline of activity. Using a type of binding reporter, loss-of-signal activity can be used to understand changes in the binding as they relate to the gene CHRM4. Furthermore, this assay endpoint can be referred to as a primary readout, because the performed assay has only produced 1 assay endpoint. To generalize the intended target to other relatable targets, this assay endpoint is annotated to the gpcr intended target family, where the subfamily is rhodopsin-like receptor.
Binding assays used specific radioligands (tritiated, iodinated) with non-radioactive competitive displacement ligands in agonist or antagonist protocols (as indicated) and various reference compounds and inhibitors to titrate specific binding to receptors and transporters. Most enzyme assays (CYPs, kinases, phosphatases, proteases, HDACs) used recombinant protein and specific substrates (fluorescence mostly, some colorimetric and radioactive) and inhibitors, followed by a biochemical separation of substrate and product. All assays for the biochemical HTS were initially run in duplicate at a single concentration (10 uM for CYP450 assays and 25 uM for all others). […] Each assay was run with positive and negative controls, and concurrent controls on every plate. The follow-up (secondary) screen tested active chemical-pairs in concentration series, as well as a few additional assays not tested in the primary screen, some selected negative inactives, and several cases re-run in the concentration series for confirmatory purposes.

Sequence of human Muscarinic, M4 Receptor, CHRM4 (gene 1132) (P08173 whole entry, looked up): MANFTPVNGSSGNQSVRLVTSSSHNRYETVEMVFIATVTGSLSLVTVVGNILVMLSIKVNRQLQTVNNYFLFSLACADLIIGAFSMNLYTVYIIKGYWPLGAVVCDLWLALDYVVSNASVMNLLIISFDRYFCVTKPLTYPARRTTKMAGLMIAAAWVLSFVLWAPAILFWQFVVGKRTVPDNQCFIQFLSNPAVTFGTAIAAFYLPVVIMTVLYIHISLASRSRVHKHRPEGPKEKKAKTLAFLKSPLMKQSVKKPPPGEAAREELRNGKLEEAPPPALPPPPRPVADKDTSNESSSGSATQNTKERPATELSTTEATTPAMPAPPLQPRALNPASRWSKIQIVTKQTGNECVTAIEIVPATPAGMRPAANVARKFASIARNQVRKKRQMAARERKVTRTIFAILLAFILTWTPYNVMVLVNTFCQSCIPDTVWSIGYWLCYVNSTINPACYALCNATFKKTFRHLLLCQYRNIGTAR

| Compound | outcome | AC50 |
| --- | --- | --- |
| COCCOc1cc2cc(C(=O)NC3CCN(C(C)C)CC3)n(CC(=O)Nc3ccc(Cl)cn3)c2cn1 | inactive | – |
| CCCN(C1CCN(C(=O)C2CCNCC2)CC1)[C@@H]1CCc2ccc(OC)cc2C1 | – | 0.00683 µM (active) |
| CCc1cc(SCc2sc(-c3ccc(C(F)(F)F)cc3)nc2CN2CCN(c3ccc(OC)cc3)CC2)ccc1OCC(=O)O | – | 35.7 µM (active) |
| CC[C@H]1CC[C@H](NCc2cc3c(cc2OC)[C@H]2C[C@H]2C(=O)N3C)[C@H](c2ccccc2)N1 | – | 2.31 µM (active) |
| CCOc1cccc(-n2cc(C(=O)N3CCN(c4cc(C(=O)O)c5ccccc5c4)CC3)nc2-c2ccc(C)cc2)c1 | – | 26.1 µM (active) |
| CCOC(=O)c1ccc(C2CCC(NC[C@H](O)COc3ccc(O)c(NS(C)(=O)=O)c3)CC2)cc1 (stereo partly specified) | – | 11.9 µM (active) |
| CCN(C(=O)c1cc(C)cc(OC[C@H](C)Nc2ccncc2)c1)C(C)C | – | 11.3 µM (active) |
| Nc1ccc(Nc2ccccc2)cc1 | – | 16.6 µM (active) |
| Cc1[nH]cnc1C[C@H]1CCc2c(C)c3ccccc3n2C1=O | inactive | – |
| CCOC(=O)COc1ccc2c(c1)CC(NCC(O)c1cccc(Cl)c1)CC2 (stereo unspecified) | – | 1.92 µM (active) |
| COc1cccc(-c2ccc(/C=C\CN3CCCCCC3)cc2Cl)c1 | – | 1.22 µM (active) |
